Assay results reported in PubChem BioAssay (NCI).
This is part of a sample that, as a whole, favours compounds with a hit. Of some 83,000 tested, about 20% had one in any assay.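 Note: values are percent growth. 100 is the growth of untreated cells, values between 100 and 0 indicate rising inhibition; between -100 and 0 indicates cell death.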 A number with no mark means an inactive call. Activity calls are given as the source filed them. How the source made its calls: active means growth percent below 10; inactive means the rest.

Legend:
Assay in all cases: NCI-60 one-dose screen, 48 h (100 = growth as untreated, 0 = no growth, -100 = all killed)
Settings in all cases: 10 µM
NCI-H23 lung = tested on: NCI-H23 lung
NCI-H226 lung = tested on: NCI-H226 lung
NCI-H322M lung = tested on: NCI-H322M lung
HOP-62 NSCLC = tested on: HOP-62 NSCLC
NCI-H460 lung = tested on: NCI-H460 lung
HOP-92 NSCLC = tested on: HOP-92 NSCLC
NCI-H522 lung = tested on: NCI-H522 lung
786-0 renal = tested on: 786-0 renal
COLO 205 colon = tested on: COLO 205 colon
A549/ATCC NSCLC = tested on: A549/ATCC NSCLC

SMILES | growth (NCI-H23 lung) | growth (NCI-H226 lung) | growth (NCI-H322M lung) | growth (HOP-62 NSCLC) | growth (NCI-H460 lung) | growth (HOP-92 NSCLC) | growth (NCI-H522 lung) | growth (786-0 renal) | growth (COLO 205 colon) | growth (A549/ATCC NSCLC)
O=C1/C(=C/c2ccc(O)cc2)Oc2ccc(Cl)cc21 | 71.4% | 68.8% | 82.8% | 85.6% | 79.6% | 67.1% | -65% (active) | 71.4% | 109% | 
COc1ccccc1NC1=C(N2CCCCC2)C(=O)c2ccccc2C1=O | 98.7% | 84.5% | 80.9% | 98.8% | 87.9% | 57.9% | 82.5% | 87.5% | 92.3% | 
O=C(NC1CCN(Cc2ccccc2)CC1)c1cc(-c2ccncc2)nc2ccc(Cl)cc12 | 38.3% | 26.9% | 32.5% | 45.6% | 6.31% (active) | 27.7% | 28.6% | 31.1% | 18.5% | 
CC(=O)OCC(COC(C)=O)(COC(C)=O)COC(C)=O | 102% | 93.5% | 99.5% | 102% | 104% | 105% | 99.4% | 112% | 109% | 
CCOC(=O)c1cc2c(n1Cc1ccccc1)-c1oncc1CC2 | 89.5% | 84.4% | 60.4% | 92.5% | 19.6% | 75.6% | 41.1% | 107% | 86.2% | 
O=C1/C(=C/c2ccc([N+](=O)[O-])s2)Oc2ccc(Cl)cc21 | -35.5% (active) | -56.8% (active) | -43% (active) | -6.59% (active) | -48.8% (active) | -71% (active) | -70.3% (active) | -17.3% (active) | -69.6% (active) | 
C=C1C(=O)O[C@H]2[C@H]1CC/C(COC(=O)OCCCCCOC(=O)OC/C1=C/CC[C@@]3(C)O[C@H]3[C@H]3OC(=O)C(=C)[C@@H]3CC1)=C\CC[C@@]1(C)O[C@@H]21 | -37.5% (active) | -33% (active) | 50.9% | 9.65% (active) | -19.9% (active) | -49.6% (active) | -66.2% (active) | -63.8% (active) | -85% (active) | 44.3%
O=C(O)CCCN1C(=O)NC2(C1=O)c1ccccc1-c1ccccc12 | 93.2% | 91.1% | 101% | 102% | 105% | 88.5% | 80.4% | 95.2% | 108% | 
CCCc1c(CC)c(=N)c2ccccc2n1C | 88% | 83.2% | 71% | 68.2% | 65.9% | 76.1% | 73.6% | 41% | -18.5% (active) | 
C[N+]1(CC2CO2)CCCCCC1 (stereo not given) | 110% | 99.4% | 107% | 103% | 106% | 113% | 107% | 105% | 120% | 
CN(C)CCCN1c2ccccc2Sc2ccc(C(F)(F)F)cc21 | 47% | 54.7% | 37.1% | 37.2% | 13.8% | -9.96% (active) | -15.2% (active) | 9.65% (active) |  | 
NS(=O)(=O)c1ccc(N2N=C(c3ccc(-c4ccccc4)cc3)CC2c2ccc(Cl)cc2)cc1 (stereo not given) | 85.9% | 81% | 87.6% | 90.8% |  | 78.4% | 75.1% | 95.9% | 103% | 64.1%
O=C(Nc1ccc(Oc2ccc(Nc3nc4ccccc4s3)cc2)cc1)Nc1ccc(Cl)c(Cl)c1 | 8.31% (active) | 46.5% | 56.6% | 47% |  | 37.9% | 7.82% (active) | 43.3% | 31.1% | 32.8%
Nc1ncncc1-c1ccc(F)cc1 | 108% | 108% | 108% | 105% |  | 95.9% | 119% | 104% | 114% | 106%
CCCCNC(=O)Oc1ccc(/C(=C(\C)c2ccc(OC)cc2)c2ccc(OCCN3CCCCC3)cc2)cc1 | 68.4% | 96.5% | 87.6% | 69.1% |  | 47.2% | 74% | 17.1% | -7.56% (active) | 47.5%
COc1ccccc1S(=O)(=O)Nc1ccc2c(c1)CN(C)C(=O)N2 | 56.7% | 63% | 42.9% | 44.3% |  | 2.37% (active) | 26.1% | 72.7% | 38.4% | 
O=C(Nc1cccc(-c2nc3ccccc3[nH]2)c1)c1cccc(NC(=O)c2ccco2)c1 | 98% | 90.1% | 94.1% | 73.2% |  | 38.8% | 98.5% | 67% | 31.4% | 82.7%
COc1c(-c2c3sc(=O)[nH]c3nc3c2c(=O)[nH]n3C(C)C)cc2c(c1OC)OCO2 | 100% | 85.8% | 92.2% | 94.5% |  | 72.2% | 86% | 86.5% | 117% | 95.8%
COc1ccc(-c2nc(NC(=O)CS(=O)(=O)c3ccc(F)cc3)sc2C)cc1 | 37% | 93.9% | 69.5% | 65.3% |  | 37% | 49% | 60.9% | 88.8% | 54.2%
Fc1cc(-c2ncc(-c3cc(F)c(F)c(F)c3)c(NC3CCCCCC3)n2)cc(F)c1F | 102% | 95.9% | 102% | 122% |  | 88.8% | 120% | 98.3% | 115% | 85.6%
Nc1nc(SCC#CCCl)c2[nH]cnc2n1 | 66.2% | 65.1% | 62.7% | 94.2% |  | 39.9% | 20.1% | 41.5% | 47.7% | 54.5%
Cc1cc(C)c2nc(C)c(C)[n+]([O-])c2c1 | 97.1% | 103% | 94.7% | 73.4% |  | 93.4% | 85.2% | 103% | 111% | 68.6%
COc1cccc2c1O/C(=C\c1ncc([N+](=O)[O-])n1C)C2=O | -20.4% (active) | -16.4% (active) | 23.9% | -28.5% (active) |  | -36.8% (active) | -56.8% (active) | -28.7% (active) | -57.8% (active) | -23.8% (active)
Oc1cc(O)c(Br)cc1Br | 110% | 103% | 91.8% | 105% |  | 85.4% | 88.8% | 93.1% | 101% | 98.9%
